Source: PubChem
Shown are actives, neighbours in structure and some others; about 2.3% of the full set was active somewhere.
POLK inh = qHTS for Inhibitors of Polymerase Kappa | Potency, µM (top dose mostly 107 µM), most hits filed as inhibitors | purified Pol kappa, fluorescent DNA synthesis assay, 10 min | 0.53% of 400,000 active
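Pol kappa 10 nM + cpd, 15 min RT; start w/ substrate 50 nM final; fluorescence kinetic read, 0 and 10 min. Neg ctrl: buffer, no enzyme.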
Pol eta inh = qHTS for Inhibitors of Polymerase Eta; 1.2% of 390,000 active; Potency, µM (series often up to 114 µM), actives largely listed as inhibitors; recombinant Pol eta, fluorescent DNA replication assay; AID 588591, 2011
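Pol eta at 10 nM preincubated with compounds 15 min at room temperature; reaction started with fluorescent substrate (50 nM final) and read kinetically at 0 and 10 min.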
POLI inh = qHTS for Inhibitors of Polymerase Iota. DNA polymerase iota (Homo sapiens), Q9UNA4. Pol iota fluorescent replication assay, 10 min. Potency, µM (series often up to 115 µM), actives largely listed as inhibitors. 1% of 390,000 active. AID 588590, 2011
Target sequence (Q9UNA4 whole entry, looked up): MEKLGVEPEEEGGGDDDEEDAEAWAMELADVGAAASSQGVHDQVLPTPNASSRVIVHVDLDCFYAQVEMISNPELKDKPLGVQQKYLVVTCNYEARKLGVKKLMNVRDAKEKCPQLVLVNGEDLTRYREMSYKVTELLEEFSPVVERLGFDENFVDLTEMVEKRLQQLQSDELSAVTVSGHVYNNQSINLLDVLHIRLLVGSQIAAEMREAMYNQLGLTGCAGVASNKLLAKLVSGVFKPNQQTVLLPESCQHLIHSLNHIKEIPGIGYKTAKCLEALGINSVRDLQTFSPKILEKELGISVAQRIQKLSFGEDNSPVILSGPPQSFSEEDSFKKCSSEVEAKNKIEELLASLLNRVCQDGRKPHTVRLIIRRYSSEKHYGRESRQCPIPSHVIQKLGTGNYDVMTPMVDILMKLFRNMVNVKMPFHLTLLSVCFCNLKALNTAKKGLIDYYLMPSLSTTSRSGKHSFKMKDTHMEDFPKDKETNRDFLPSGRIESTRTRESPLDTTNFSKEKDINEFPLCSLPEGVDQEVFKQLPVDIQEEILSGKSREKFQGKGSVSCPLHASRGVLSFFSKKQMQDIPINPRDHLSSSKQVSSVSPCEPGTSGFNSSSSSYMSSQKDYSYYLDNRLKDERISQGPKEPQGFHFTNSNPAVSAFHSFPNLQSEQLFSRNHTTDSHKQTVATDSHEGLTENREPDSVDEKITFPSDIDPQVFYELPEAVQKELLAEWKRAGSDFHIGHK
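Fluorescent replication assay read twice, at 0 min and 10 min after adding 50 nM (final) substrate. Enzyme (10 nM) and compounds were first incubated 15 min at room temperature; enzyme-free buffer wells were negative controls.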
Pol beta inh = qHTS Assay for Inhibitors of DNA Polymerase Beta; Pol beta primer extension/strand displacement, fluorescence kinetic; Potency, µM (top dose mostly 114 µM), actives largely listed as inhibitors; 1.3% of 340,000 active; AID 485314, 2010
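Enzyme-only controls used 10 nM Pol beta; buffer lacking enzyme served as negative control. Compound preincubated 15 min, then 50 nM substrate added; 0 and 10 min reads at room temperature.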
WRN inhibitor = qHTS for Inhibitors of WRN Helicase. Bifunctional 3'-5' exonuclease/ATP-dependent helicase WRN (Homo sapiens), Q14191. WRN helicase unwinding, fluorescent forked duplex, kinetic. Potency, µM (series often up to 114 µM), usual class: inhibitors. 0.46% of 360,000 active. AID 651768, 2012; note: nearly all actives have a fitted effect of over 55% in size
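Kinetic fluorescence helicase assay: unwinding of a quenched forked DNA duplex (100 nM final) with 2 mM ATP final raises red fluorescence (525/598 nm). Compounds sat 15 min at room temperature with 20 nM WRN beforehand.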
Large screens that a line does not name were inactive. Calls come from the whole dose curve; as a rule, active = well fitted curve in the direction sought with a large enough effect; inconclusive = small, poorly fitted or top-dose-only effect, or another doubt; inactive = no such curve, though single readings can be large; an effect the other way counts as inactive or inconclusive.

O=C(Nc1cccc(Cl)c1)OCC#CCCl	POLK inh 26.7µM (no result: Pol eta inh, POLI inh, Pol beta inh, WRN inhibitor)
COc1ccc(-c2nc3ccc(NC(=O)CO)cc3c(=O)n2Cc2cccc(Cl)c2)cc1COc1ccc(NC(C)=O)cc1	none (no result: Pol eta inh, Pol beta inh, WRN inhibitor)
NS(=O)(=O)c1ccc(CCNc2nc3c(-c4cccc(F)c4)nnn3c3ccc(Cl)cc23)cc1	Pol eta inh 89µM, Pol beta inh inconclusive (no result: WRN inhibitor)
O=C1N/C(=N/NC(=O)c2cccc3ccccc23)S/C1=C\c1ccccc1OCc1ccccc1	POLK inh 50.1µM, Pol eta inh 22.4µM, POLI inh 28.2µM, Pol beta inh 50.1µM, WRN inhibitor 56.2µM
COc1cc2nc(CCc3nc4cc(OC)c(OC)cc4[nH]3)[nH]c2cc1OC	POLK inh 3.16µM, POLI inh 2.51µM (no result: Pol eta inh, Pol beta inh, WRN inhibitor)
CCC(NC(=O)CCc1c(C)c2cc3c(C)c(C)oc3cc2oc1=O)C(=O)N[C@@H](Cc1ccccc1)C(=O)O (stereo partly specified)	Pol eta inh inconclusive, Pol beta inh 32µM
C/C(=N\NC(=O)c1cc(C)nc2ccccc12)c1ccco1	Pol beta inh inconclusive
O=C(CSc1oc(-c2ccco2)nc1S(=O)(=O)c1ccccc1)NCC1CCCO1 (stereo unspecified)	Pol eta inh inconclusive
CCOC(=O)c1c(NC(=O)CSc2nnc(C)s2)sc2c1CCN(C)C2	Pol eta inh inconclusive, POLI inh 11µM, WRN inhibitor inconclusive
O=C(NC1CC(=O)N(c2cccc(F)c2)C1)c1ccc(S(=O)(=O)N2CCCC2)cc1 (stereo unspecified)	none (no result: WRN inhibitor)
Cc1noc(C)c1S(=O)(=O)NCCc1csc2nc(-c3ccc(Cl)cc3)nn12	none (no result: WRN inhibitor)
Cc1cnc(C=NNC(N)=S)c2cccc(N)c12	POLK inh inconclusive, Pol eta inh 5.01µM, POLI inh 2.24µM, WRN inhibitor inconclusive (no result: Pol beta inh)
Cc1cc2c(cc3c(SCc4ccccc4Cl)nnc(C)n32)o1	none (no result: WRN inhibitor)
Cc1ccc(NC(=O)NNC(=O)c2cc3ccccc3cc2O)c(C)c1	POLK inh inconclusive, POLI inh 70.8µM, Pol beta inh inconclusive
Cn1c(SCC(=O)Nc2sc3c(c2C#N)CCC3)nnc1C1COc2ccccc2O1 (stereo unspecified)	Pol eta inh inconclusive, POLI inh inconclusive, Pol beta inh 1.78µM
COc1cccc(CNC(=O)CN2N=C(c3ccc(C)cc3)CCC2=O)c1	none (no result: WRN inhibitor)
Oc1ccc(N=C/C=C/c2cccc(Br)c2)cc1-c1nc2ccccc2s1	Pol eta inh inconclusive, POLI inh 10µM, Pol beta inh 12.6µM, WRN inhibitor inconclusive
CC1=NN(c2ccc(C)cc2)C(=O)/C1=C\c1ccc(Br)s1	Pol eta inh inconclusive, POLI inh 3.5µM
Cc1ccc(NC(=O)N/C=C/c2ccco2)c(C)c1	POLK inh inconclusive, Pol eta inh 79.4µM, POLI inh inconclusive, Pol beta inh inconclusive
CCOc1ccccc1NC(=O)Cn1nc(N2CCN(c3ccccc3)CC2)ccc1=O	none (no result: WRN inhibitor)
Cc1cc(C)c2c(=O)[nH]c(SCC(=O)c3ccc(C)c(C)c3)nc2n1	Pol beta inh 17.8µM
Cc1ccnc2c(N)cccc12	none (no result: Pol eta inh, Pol beta inh, WRN inhibitor)
CCn1c2c(c(=O)n3ncc(C(=O)N4CCN(c5ccc(C(C)=O)cc5)CC4)c13)CN(Cc1ccc(OC)cc1)CC2	Pol eta inh 89µM, POLI inh inconclusive, Pol beta inh inconclusive (no result: WRN inhibitor)
COc1cc(/C=C2/C(=O)N(c3ccc(C)c(C)c3)N=C2C)cc([N+](=O)[O-])c1O	none
Cc1ccc(/C=C2\SC(=S)N(C3CCS(=O)(=O)C3)C2=O)o1 (stereo unspecified)	POLK inh inconclusive, Pol eta inh 25.1µM, POLI inh inconclusive, Pol beta inh 31.6µM, WRN inhibitor inconclusive
CC(C)(C)n1ncc2c(=O)n(Cc3c(F)ccc(Cl)c3Cl)cnc21	none (no result: Pol eta inh, Pol beta inh, WRN inhibitor)
Cc1cc2nccc(/C=C/c3ccc(N(C)C)cc3)c2cc1C	POLI inh inconclusive (no result: Pol eta inh, Pol beta inh, WRN inhibitor)
CCOc1ccccc1CNC(=O)c1cccc(NC(=O)c2nsc3ccccc23)c1	none (no result: WRN inhibitor)
COc1ccccc1Nc1c2c(nc3ccc(NC(=O)c4ccc(N(C)C)cc4)cc13)CCCC2	none (no result: WRN inhibitor)
Cc1ncc(CO)c2c1Oc1nc(-c3ccccc3F)nc(SCC(=O)N(C)c3ccccc3)c1C2	Pol eta inh 79.4µM, POLI inh inconclusive
CCN1/C(=C/c2ccc3ccccc3[n+]2CCCS(=O)(=O)[O-])C=Cc2cc(C)ccc21	none
CCOC(=O)C1=C(COc2ccccc2)NC(=O)NC1c1cccc([N+](=O)[O-])c1 (stereo unspecified)	POLI inh 39.8µM
COc1ccc(/C=C/C(=O)c2ccc(OC)cc2OC)c(OC)c1	none
Nc1cc([N+](=O)[O-])ccc1OCc1ccccc1	none (no result: Pol beta inh)
CCN(C(=O)CN1CCCCCC1)c1c(N)n(Cc2ccccc2)c(=O)[nH]c1=O	none (no result: Pol beta inh)
Cc1cccn2c(=O)c3cc(C#N)c(=O)n(-c4nnc(SCc5ccc(F)cc5)s4)c3nc12	none (no result: Pol eta inh, WRN inhibitor)
CN(C)/[N+]([O-])=N/Oc1ccc([N+](=O)[O-])cc1[N+](=O)[O-]	POLI inh inconclusive (no result: Pol eta inh, Pol beta inh, WRN inhibitor)
CC(C)(C)n1ncc2c(=O)n(Cc3cccc(C#N)c3)cnc21	none (no result: Pol eta inh, Pol beta inh, WRN inhibitor)
COc1cc(OC)cc(C(=O)Nc2nc(-c3nnn(-c4ccc(F)c(Cl)c4)c3C)ns2)c1	POLI inh inconclusive, Pol beta inh 3.2µM (no result: WRN inhibitor)
COc1ccc2[nH]c(=O)c(CN(Cc3nnnn3Cc3ccco3)C3CCCCC3)cc2c1	POLK inh 35.5µM, POLI inh 20µM, Pol beta inh 28.2µM, WRN inhibitor inconclusive
O=C1NC(=S)SC1=Cc1ccccc1Cl	POLI inh inconclusive (no result: Pol beta inh)
